# Reference: the supplement of paper PMC11732987, “Enantioselective OTUD7B fragment discovery through chemoproteomics screening and high-throughput optimisation” (Communications Chemistry, 2025)
# A number with no mark means an inactive call.
# Biological target: T1, BAP1 (UniProt Q92560)
# T1 sequence (whole entry): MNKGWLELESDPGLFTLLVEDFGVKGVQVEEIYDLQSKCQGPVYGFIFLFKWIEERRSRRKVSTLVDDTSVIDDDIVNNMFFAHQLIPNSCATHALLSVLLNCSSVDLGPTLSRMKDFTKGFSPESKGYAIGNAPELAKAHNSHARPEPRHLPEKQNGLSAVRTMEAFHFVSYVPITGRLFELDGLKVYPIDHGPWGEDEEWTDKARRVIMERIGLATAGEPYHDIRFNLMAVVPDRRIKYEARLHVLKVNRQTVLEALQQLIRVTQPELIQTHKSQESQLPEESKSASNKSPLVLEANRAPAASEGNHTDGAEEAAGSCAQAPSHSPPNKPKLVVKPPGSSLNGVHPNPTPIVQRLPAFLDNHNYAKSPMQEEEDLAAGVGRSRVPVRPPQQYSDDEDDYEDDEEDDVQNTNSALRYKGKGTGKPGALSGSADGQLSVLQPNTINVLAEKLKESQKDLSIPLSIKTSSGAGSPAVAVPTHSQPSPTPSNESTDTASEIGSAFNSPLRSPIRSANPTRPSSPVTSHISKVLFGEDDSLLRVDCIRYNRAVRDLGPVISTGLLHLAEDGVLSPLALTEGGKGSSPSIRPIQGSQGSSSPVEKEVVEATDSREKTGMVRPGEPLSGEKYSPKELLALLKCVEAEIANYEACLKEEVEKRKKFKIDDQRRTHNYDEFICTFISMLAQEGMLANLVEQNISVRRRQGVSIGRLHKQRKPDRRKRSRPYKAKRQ
# Assay: log2 ratio of Biotin-Ahx-Ub-VS probe labelling (fragment/DMSO); higher = less target engagement (more negative = stronger competition), active = hit call of the paper (q ≤ 0.05, log2 ratio ≤ -1)
# Details: compound concentration: 200 uM; treatment time: 3 h
# Summary of the method: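 Labelling with Biotin-Ahx-Ub-VS (0.5 µM final, 1 h) followed a 3 h triplicate treatment of HEK293T lysate (495 µg per sample, Tris/CHAPS/IGEPAL buffer with protease inhibitors) with fragment at 200 µM or vehicle. Labelled DUBs were NeutrAvidin-enriched, digested with LysC and trypsin, and run by diaPASEF LC-MS/MS. The values, average log2 fragment/vehicle ratios by unpaired t-test, come from global-median-normalised Spectronaut label-free quantities. Proteins with ≥2 unique peptides were used.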
row,Compound,log2 ratio of Biotin-Ahx-Ub-VS probe labelling
1,Cl.O=C(CCl)N1CCC(n2nc3ccccc3n2)CC1,-2.08 (active)
2,Cc1cccc(C)c1NC(=O)CCl,-3.62 (active)
3,CCN(C(=O)CCl)C1CCS(=O)(=O)C1 (stereo not given),-0.0461
4,Cl.O=C(CCl)N[C@H]1C[C@@H](n2cccn2)C1,-1.24 (active)
5,Cc1ccc2nnc(CNC(=O)CCl)n2c1,-1.05 (active)
6,O=C(CCl)Nc1ccc(N2CCCC2=O)cc1,-3.73 (active)
7,Cl.O=C(CCl)NCc1ccnc(Oc2ccccc2F)c1,-3.99 (active)
8,O=C(CCl)N1CCC(S(=O)(=O)c2ccc(F)cc2)CC1,-1.46 (active)
9,Cl.O=C(CCl)N1CCn2ncc(O)c2C1,-2.39 (active)
10,Cc1cccc(NC(=O)CCl)c1C,-3.21 (active)
11,CCN(C(=O)CCl)C1CCCCC1,0.174
12,O=C(CCl)NC1(c2ccc3c(c2)OCCO3)CCCC1,-1.89 (active)
13,O=C(CCl)N1CCN(C(=O)Nc2ccccc2)CC1,-0.529
14,O=C(CCl)NC(Cn1ccccc1=O)c1ccccc1 (stereo not given),-1.18 (active)
15,CC1CCc2onc(CNC(=O)CCl)c2C1 (stereo not given),-1.22 (active)
16,O=C(CCl)N1CCCCCC1c1ncon1 (stereo not given),-0.409
17,Cc1cccc(N(CCC#N)C(=O)CCl)c1C,-0.645
18,O=C(CCl)Nc1ccccc1C(F)(F)F,-2.61 (active)

row,Compound,log2 ratio of Biotin-Ahx-Ub-VS probe labelling
1,Cc1ccccc1OCC(=O)N1CCN(C(=O)CCl)CC1,-0.74
2,CN(C)C(=O)c1ccc(CNC(=O)CCl)cc1,-2.84 (active)
3,Cl.Cn1cnc2cc(CNC(=O)CCl)ccc21,-2.15 (active)
4,N#Cc1ccc(CNC(=O)CCl)cc1,-3.38 (active)
5,Cc1nc(CN2CCCN(C(=O)CCl)CC2)no1.Cl,0.234
6,Cc1ccc(C)c(NC(=O)CCl)c1,-3.51 (active)
7,Cc1cc(CC(C)NC(=O)CCl)n[nH]1 (stereo not given),-0.509
8,O=C(CCl)N1CCCN(C(=O)c2ccc(Cl)cc2)CC1,-0.719
9,Cl.O=C(CCl)NCCN1CCc2ccccc21,-1.61 (active)
10,CC1(NC(=O)CCl)CCS(=O)(=O)C1 (stereo not given),-1.37 (active)
11,N#Cc1ccc(Cl)cc1NC(=O)CCl,-4.1 (active)
12,O=C(CCl)N1CCCC1c1ccsc1 (stereo not given),-3.75 (active)
13,O=C(CCl)NCc1ccc(N2CCOCC2)nc1,-2.61 (active)
14,O=C(CCl)NCc1cccc(F)c1,-2.76 (active)
15,COc1ccccc1C(C)NC(=O)CCl (stereo not given),-2.35 (active)
16,COc1ccc(Cl)cc1NC(=O)CCl,-1.61 (active)
17,O=C(CCl)N1CCC(c2nc3ccccc3o2)CC1,-1.64 (active)
